# Measurements from article PMC7862700, “An all-to-all approach to the identification of sequence-specific readers for epigenetic DNA modifications on cytosine”.
# Experiments:
# Experiment in all cases: DAPPL (digital affinity profiling via proximity ligation, sequencing); 10 mM Tris-HCl pH 7.5, 50 mM NaCl, 1 mM DTT, 4% glycerol, room temperature, 30 min; GST-TFs on glutathione beads, 16-mer random dsDNA library, 0.1% formaldehyde crosslink after washing; high values mean tight binding
# Conditions in all cases: protein: recombinant; tags: N-terminal GST; dsDNA, one strand shown
# [1] = target: T1, ELK1 (Homo sapiens, UniProt P19419 1-428)
# T1 sequence: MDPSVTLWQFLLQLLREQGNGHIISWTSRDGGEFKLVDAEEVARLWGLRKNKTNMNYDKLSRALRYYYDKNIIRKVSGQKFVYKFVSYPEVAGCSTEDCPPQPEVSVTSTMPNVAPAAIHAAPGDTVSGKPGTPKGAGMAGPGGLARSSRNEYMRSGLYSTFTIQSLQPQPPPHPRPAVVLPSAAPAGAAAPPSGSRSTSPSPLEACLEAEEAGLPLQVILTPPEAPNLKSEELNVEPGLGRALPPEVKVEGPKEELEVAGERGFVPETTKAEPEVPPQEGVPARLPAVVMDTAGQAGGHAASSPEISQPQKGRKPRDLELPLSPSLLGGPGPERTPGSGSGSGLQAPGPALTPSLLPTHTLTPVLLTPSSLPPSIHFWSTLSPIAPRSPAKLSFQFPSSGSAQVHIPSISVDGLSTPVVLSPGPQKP
# In short: (§1)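 Beads coated with glutathione captured GST-fused human transcription factors that had been expressed in yeast, and the factors were then given DNA barcodes and pooled with a tag-only sample. The pools were incubated with 200 nmole of a random double-stranded 16-mer DNA library in Tris/NaCl/DTT/glycerol buffer for 30 min at room temperature, washed, crosslinked with 0.1% formaldehyde and proximity-ligated with BsaI/T4 ligase at 37 °C for 1 h. PCR amplification and Illumina NextSeq500 sequencing came last. Binding signal is each hexamer's read frequency for a factor divided by its frequency for the tag-only sample.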
# [2] = target: ELF1 (Homo sapiens, UniProt P32519 1-619)
# Sequence of ELF1 (P32519 whole entry): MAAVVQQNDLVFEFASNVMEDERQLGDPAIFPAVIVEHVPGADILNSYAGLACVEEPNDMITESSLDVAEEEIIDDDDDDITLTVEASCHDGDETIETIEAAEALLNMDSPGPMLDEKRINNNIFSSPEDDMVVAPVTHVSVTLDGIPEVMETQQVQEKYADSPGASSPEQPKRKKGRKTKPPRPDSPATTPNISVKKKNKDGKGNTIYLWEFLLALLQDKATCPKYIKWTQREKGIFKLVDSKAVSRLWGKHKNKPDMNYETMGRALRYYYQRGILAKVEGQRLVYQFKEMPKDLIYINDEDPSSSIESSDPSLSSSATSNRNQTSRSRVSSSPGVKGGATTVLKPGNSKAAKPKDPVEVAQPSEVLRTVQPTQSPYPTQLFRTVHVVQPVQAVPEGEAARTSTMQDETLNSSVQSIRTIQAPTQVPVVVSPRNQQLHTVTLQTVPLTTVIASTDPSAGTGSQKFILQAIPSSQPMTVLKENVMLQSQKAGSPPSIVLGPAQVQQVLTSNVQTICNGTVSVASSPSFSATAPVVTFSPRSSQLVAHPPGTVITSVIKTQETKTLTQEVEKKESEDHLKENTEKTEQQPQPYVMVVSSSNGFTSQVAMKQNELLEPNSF
# In short: as §1
# [3] = target: SPIB (Homo sapiens, UniProt Q01892 1-262)
# Sequence of SPIB (Q01892 whole entry): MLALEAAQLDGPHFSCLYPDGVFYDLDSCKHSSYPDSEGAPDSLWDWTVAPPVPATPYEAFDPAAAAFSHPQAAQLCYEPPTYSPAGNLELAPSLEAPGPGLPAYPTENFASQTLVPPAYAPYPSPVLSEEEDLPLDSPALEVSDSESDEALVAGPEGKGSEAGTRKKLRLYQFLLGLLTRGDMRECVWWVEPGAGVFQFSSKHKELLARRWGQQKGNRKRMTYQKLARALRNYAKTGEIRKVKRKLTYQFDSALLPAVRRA
# In short: as §1
# [4] = target: T2, ELK3 (Homo sapiens, UniProt P41970 1-407)
# T2 sequence: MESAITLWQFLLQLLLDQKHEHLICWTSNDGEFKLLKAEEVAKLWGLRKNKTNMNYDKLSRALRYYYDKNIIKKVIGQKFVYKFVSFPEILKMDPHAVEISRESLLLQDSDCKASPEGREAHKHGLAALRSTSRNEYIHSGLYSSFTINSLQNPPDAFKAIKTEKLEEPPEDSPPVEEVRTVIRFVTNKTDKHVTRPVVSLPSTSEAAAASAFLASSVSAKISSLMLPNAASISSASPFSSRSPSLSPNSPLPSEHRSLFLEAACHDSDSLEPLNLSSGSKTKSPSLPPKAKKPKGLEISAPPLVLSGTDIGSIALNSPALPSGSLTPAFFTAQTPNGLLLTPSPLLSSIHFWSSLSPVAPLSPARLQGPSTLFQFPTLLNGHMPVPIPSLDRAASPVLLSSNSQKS
# In short: as §1
# [5] = target: T3, SPIC (Homo sapiens, UniProt Q8N5J4 1-248)
# T3 sequence: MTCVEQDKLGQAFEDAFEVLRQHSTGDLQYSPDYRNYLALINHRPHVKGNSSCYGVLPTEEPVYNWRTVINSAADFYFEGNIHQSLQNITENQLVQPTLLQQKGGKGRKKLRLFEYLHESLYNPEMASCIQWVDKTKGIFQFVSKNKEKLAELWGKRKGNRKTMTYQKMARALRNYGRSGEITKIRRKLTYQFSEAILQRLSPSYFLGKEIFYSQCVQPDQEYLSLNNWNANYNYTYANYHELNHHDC
# In short: as §1
# [6] = target: ELF4 (Homo sapiens, UniProt Q99607 1-663)
# Sequence of ELF4 (Q99607 whole entry): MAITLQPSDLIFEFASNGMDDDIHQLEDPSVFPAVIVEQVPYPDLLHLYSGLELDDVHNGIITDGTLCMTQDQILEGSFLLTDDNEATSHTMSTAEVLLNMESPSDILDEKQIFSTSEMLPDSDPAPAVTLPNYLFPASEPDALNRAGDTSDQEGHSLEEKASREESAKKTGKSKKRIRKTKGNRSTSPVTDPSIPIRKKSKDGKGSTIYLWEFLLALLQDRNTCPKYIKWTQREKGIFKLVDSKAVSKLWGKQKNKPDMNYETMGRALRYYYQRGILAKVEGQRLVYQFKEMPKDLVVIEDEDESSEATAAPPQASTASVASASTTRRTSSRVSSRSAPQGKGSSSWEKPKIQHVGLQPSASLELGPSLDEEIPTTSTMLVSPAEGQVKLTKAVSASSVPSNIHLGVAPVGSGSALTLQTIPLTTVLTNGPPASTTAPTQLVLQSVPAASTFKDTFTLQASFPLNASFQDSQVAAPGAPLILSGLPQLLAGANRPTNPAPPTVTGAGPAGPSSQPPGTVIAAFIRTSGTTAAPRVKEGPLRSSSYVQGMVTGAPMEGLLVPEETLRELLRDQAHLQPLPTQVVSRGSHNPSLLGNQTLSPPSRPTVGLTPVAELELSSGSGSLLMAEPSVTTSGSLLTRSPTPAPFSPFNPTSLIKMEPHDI
# In short: as §1
# [7] = target: T4, ELK4 (Homo sapiens, UniProt P28324-2 1-405)
# T4 sequence: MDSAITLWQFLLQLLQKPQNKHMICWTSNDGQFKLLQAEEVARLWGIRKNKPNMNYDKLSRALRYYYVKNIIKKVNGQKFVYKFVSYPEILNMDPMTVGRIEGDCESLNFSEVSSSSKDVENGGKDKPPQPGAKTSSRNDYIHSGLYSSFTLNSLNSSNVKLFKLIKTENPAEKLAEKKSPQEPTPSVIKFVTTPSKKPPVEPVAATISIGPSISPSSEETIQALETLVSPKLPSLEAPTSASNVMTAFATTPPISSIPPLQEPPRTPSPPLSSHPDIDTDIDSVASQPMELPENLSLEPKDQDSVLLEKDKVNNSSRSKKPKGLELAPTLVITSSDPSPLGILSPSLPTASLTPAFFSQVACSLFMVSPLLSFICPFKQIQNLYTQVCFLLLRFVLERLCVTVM
# In short: as §1
# [8] = target: T5, ELF3 (Homo sapiens, UniProt P78545 1-371)
# T5 sequence: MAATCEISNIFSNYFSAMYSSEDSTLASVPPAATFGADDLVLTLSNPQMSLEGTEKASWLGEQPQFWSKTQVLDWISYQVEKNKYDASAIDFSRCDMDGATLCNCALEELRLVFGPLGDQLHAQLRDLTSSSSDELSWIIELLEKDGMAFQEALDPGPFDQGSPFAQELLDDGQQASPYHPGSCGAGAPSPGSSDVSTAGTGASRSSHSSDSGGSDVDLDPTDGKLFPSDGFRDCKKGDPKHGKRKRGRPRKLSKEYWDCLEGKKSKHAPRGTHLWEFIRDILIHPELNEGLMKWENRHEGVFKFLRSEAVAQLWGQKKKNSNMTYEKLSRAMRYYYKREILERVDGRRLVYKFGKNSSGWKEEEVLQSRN
# In short: as §1
# [9] = target: T6, ERF (Homo sapiens, UniProt P50548 1-548)
# T6 sequence: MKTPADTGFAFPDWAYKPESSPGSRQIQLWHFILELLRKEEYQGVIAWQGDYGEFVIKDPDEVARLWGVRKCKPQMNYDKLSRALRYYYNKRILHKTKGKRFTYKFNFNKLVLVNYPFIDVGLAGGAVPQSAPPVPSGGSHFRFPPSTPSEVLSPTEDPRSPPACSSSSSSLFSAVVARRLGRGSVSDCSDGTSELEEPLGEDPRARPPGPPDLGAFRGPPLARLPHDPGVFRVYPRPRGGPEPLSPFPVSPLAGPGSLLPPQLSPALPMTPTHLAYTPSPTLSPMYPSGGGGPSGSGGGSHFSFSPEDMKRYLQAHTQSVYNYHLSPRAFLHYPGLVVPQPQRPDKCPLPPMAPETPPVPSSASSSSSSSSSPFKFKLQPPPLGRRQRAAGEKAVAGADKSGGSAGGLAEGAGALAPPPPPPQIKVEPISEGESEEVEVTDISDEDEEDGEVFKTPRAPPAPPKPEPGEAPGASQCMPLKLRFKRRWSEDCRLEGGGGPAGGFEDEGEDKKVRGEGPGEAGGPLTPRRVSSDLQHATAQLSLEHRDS
# In short: as §1
# [10] = target: T7, ETV3L (Homo sapiens, UniProt Q6ZN32 1-361)
# T7 sequence: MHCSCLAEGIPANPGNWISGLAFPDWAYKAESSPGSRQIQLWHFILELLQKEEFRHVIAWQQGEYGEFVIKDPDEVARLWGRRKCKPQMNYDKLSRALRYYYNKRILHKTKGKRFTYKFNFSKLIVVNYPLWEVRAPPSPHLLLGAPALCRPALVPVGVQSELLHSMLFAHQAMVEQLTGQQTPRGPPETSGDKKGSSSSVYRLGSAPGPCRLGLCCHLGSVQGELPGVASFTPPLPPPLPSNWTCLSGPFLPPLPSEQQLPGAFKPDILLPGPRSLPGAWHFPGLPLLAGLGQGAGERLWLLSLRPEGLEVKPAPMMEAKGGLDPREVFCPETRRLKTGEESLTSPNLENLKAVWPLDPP
# In short: as §1
# [11] = target: T8, ETS2 (Homo sapiens, UniProt P15036 1-469)
# T8 sequence: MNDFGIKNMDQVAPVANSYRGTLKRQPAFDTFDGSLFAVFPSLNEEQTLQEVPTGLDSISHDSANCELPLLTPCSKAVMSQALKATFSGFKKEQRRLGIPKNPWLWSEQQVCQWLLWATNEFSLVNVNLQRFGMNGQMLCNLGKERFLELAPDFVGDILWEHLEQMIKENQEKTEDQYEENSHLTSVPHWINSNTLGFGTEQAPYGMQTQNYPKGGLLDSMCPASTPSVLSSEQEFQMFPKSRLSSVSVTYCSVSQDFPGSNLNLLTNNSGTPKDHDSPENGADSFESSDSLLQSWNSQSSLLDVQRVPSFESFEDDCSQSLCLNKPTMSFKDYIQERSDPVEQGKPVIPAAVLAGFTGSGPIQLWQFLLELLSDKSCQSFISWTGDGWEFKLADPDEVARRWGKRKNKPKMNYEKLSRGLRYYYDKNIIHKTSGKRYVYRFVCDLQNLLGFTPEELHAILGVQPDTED
# In short: as §1
# [12] = target: T9, SPDEF (Homo sapiens, UniProt O95238 1-335)
# T9 sequence: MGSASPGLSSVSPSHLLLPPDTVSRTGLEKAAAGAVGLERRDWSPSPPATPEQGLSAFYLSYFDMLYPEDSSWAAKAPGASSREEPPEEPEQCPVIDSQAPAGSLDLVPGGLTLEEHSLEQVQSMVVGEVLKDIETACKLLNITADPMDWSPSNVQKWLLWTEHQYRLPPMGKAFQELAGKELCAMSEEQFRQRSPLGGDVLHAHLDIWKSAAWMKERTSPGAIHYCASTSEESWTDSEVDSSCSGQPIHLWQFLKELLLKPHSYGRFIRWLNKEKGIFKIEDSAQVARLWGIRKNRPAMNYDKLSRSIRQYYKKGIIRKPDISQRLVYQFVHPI
# In short: as §1
# [13] = target: T10, ETV7 (Homo sapiens, UniProt Q9Y603 1-341)
# T10 sequence: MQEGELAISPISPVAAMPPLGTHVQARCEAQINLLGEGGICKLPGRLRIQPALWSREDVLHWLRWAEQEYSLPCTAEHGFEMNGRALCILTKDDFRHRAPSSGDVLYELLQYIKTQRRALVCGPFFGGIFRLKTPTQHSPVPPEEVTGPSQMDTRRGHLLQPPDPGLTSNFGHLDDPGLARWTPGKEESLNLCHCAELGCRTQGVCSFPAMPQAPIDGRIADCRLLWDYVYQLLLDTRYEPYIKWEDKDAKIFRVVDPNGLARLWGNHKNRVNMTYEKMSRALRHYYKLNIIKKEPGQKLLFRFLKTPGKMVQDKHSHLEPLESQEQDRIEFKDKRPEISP
# In short: as §1
# [14] = target: T11, ETV3 (Homo sapiens, UniProt P41162-2 1-143)
# T11 sequence: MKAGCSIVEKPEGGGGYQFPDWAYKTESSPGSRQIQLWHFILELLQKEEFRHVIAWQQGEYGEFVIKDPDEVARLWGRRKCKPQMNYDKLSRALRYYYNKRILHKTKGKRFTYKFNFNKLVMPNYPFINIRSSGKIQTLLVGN
# In short: as §1
sequence,measurement,setting,value
GATCTA,binding signal,[1],"1.12 fold enrichment (6-mer frequency, TF over GST control)"
same,binding signal,[2],"1.03 fold enrichment (6-mer frequency, TF over GST control)"
same,binding signal,[3],"1.06 fold enrichment (6-mer frequency, TF over GST control)"
same,binding signal,[4],"1.12 fold enrichment (6-mer frequency, TF over GST control)"
same,binding signal,[5],"1.01 fold enrichment (6-mer frequency, TF over GST control)"
same,binding signal,[6],"1.04 fold enrichment (6-mer frequency, TF over GST control)"
same,binding signal,[7],"1.05 fold enrichment (6-mer frequency, TF over GST control)"
same,binding signal,[8],"1.07 fold enrichment (6-mer frequency, TF over GST control)"
same,binding signal,[9],"1.04 fold enrichment (6-mer frequency, TF over GST control)"
same,binding signal,[10],"1.03 fold enrichment (6-mer frequency, TF over GST control)"
same,binding signal,[11],"1.04 fold enrichment (6-mer frequency, TF over GST control)"
same,binding signal,[12],"1.1 fold enrichment (6-mer frequency, TF over GST control)"
same,binding signal,[13],"1.1 fold enrichment (6-mer frequency, TF over GST control)"
same,binding signal,[14],"1.04 fold enrichment (6-mer frequency, TF over GST control)"
